This is part of a sample that, as a whole, favours compounds with a hit. Of some 83,000 tested, about 20% had one in any assay.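 Growth was measured after 48 h exposure to one concentration of compound in 96-well plates. Values under 10 count as active.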 Calls of active or inactive are those of the source.
System: HCT-116 colon
Assay: NCI-60 one-dose screen, 48 h (100 = growth as untreated, 0 = no growth, -100 = all killed)
Conditions: 10 µM unless noted
Description: Growth inhibition of the HCT-116 human tumor cell line is measured as a screen for anti-cancer activity. Cells are grown in 96 well plates and exposed to the test compound for 48 hours. Compounds are tested at a single concentration, which is 10^-5 M for most compounds. The reported endpoint is percent growth (GI% or GIPRCNT), where numbers from 0 - 100% represent growth inhibition, and numbers from -100% - 0 represent cell death. For example, a value of 40 represents 60% growth inhibition. A value of 0 means no net growth occurred over the course of the experiment. A value of -40 indicates 40% of cells at the beginning of the experiment died by the end of the experiment. A value of -100 means all cells are dead at the end of the experiment.
NCI-60 Human Tumor Cell Lines Screen was performed using the standard one-dose NCI protocol, which is described in more detail at https://dtp.cancer.gov/discovery_development/nci-60/default.htm.
Compounds with GIPRCNT values below 10 were considered active. Activity score was based on GIPRCNT using the following formula: […]
Score is 0 for GIPRCNT values of 100 or above, 50 for GIPRCNT values of 0, and 100 for GIPRCNT values of -100.

SMILES | growth
O=C(CCCCCCN1CC(=O)N2[C@@H](c3ccc(Cl)c(Cl)c3)c3[nH]c4ccccc4c3C[C@H]2C1=O)NO | 23.2% (inactive)
CCN(CC)C(=O)O/N=C(/C)c1ccccc1 | 104% (inactive)
Oc1ccc(-c2nnc3c4[nH]ccc4ncn23)cc1 | 88.8% (inactive)
CCOc1cc(/C=N\NC(=O)C[N+](C)(C)C)ccc1O | 111% (inactive)
CCOC(=O)c1cc(C(=O)OCC)c(C)nc1C | 105% (inactive)
Cc1c2c(cc3c1[nH]c1ccccc13)C=NCC2 | 71.1% (inactive)
CSc1nc(N)c2[nH]c(-c3cc4ccccc4[nH]c3=O)nc2n1 | 53.9% (inactive)
O=C(N/N=C/c1ccccc1O)c1ccncc1 | 48.7% (inactive)
O=C(CSc1nnc(Cc2ccccc2Nc2c(Cl)cccc2Cl)n1-c1ccccc1)N1N=C(c2ccc3ccccc3c2)CC1c1ccc(Cl)cc1 (stereo not given) | 86.4% (inactive)
N=C(N)c1ccc(NCCNc2ccc(C(=N)N)cc2)cc1 | 114% (inactive)
CCCCOc1nc2ccc(C)cc2cc1/C=C/C(=O)/C=C(O)/C=C/c1cc2cc(C)ccc2nc1OCCCC | 87.6% (inactive)
COc1cc(OC)c2sc(-c3ccc(-n4cncc4-c4ccc(OC)c(N)c4)cc3)nc2c1 | 66% (inactive)
CCN(CC)CC(=O)Nc1c(C)ccc(N)c1C | 84% (inactive)
CC(=O)NC1C(O[C@H]2C[C@H]3[C@@H]4CC=C5C[C@@H](O)CC[C@]5(C)[C@H]4CC[C@]3(C)[C@H]2[C@H](C)C(=O)CCC(C)C)OCC(O)C1O (stereo not given in full) | 31.8% (inactive)
COc1cnc2c(c1)C(=O)c1c-2n(CCCN2CCN(C)CC2)c(=O)c2cc(Cl)ccc12 | 32% (inactive)
CSC1=N/C(=C\c2cccc(OCc3ccc(Cl)cc3)c2)C(=O)N1 | 88.8% (inactive)
CCN(CC)CCCCCCCCNc1c2ccc(Cl)cc2nc2ccc(OC)cc12 | -63.8% (active)
Cc1[nH]c2ccccc2c1C1=CC(=O)C=CC1=O | 82.4% (inactive)
CS(=O)(=O)c1ccc(C(=O)N/N=C/c2cccc3ccccc23)cc1 | 61.8% (inactive)
O=C1OCC2=C1C(c1ccccc1)c1cc3c(cc1N2CCO)CCC3 (stereo not given) | 4.41% (active)

SMILES | growth
CCCCCCCCCCCCNC(=O)N[C@H](C(=O)N[C@H]1/C=C/CCNC(=O)/C=C/[C@H](C)NC1=O)C(C)C | -85.2% (active)
Cc1cc(O)c2cc3c(O)c(O)ccc3cc2c1 | 102% (inactive)
OC(CCCCCCCCC(O)CN1CCc2ccccc2C1)CN1CCc2ccccc2C1 (stereo not given) | 98% (inactive)
COc1ccc(-c2nn(C(=O)NCCN(C)C)cc2-c2ccncc2)cc1Cl | 23.1% (inactive)
COc1ccccc1/C=C/C(=O)CCC(=O)O | 101% (inactive)
CC(C)(C)c1nn(-c2ccccc2)c2c1C(=O)CSC(c1ccc3c(c1)OCO3)N2 (stereo not given) | 85.6% (inactive)
c1ccc(-c2ccc(-c3ccccc3)[nH]2)cc1 | 92.7% (inactive)
CN1C2CCC1/C(=C\c1ccc(Cl)cc1)C(=O)/C2=C/c1ccc(Cl)cc1 | 17.4% (inactive)
O=C1Nc2ccc(Br)cc2/C1=N/c1nc(-c2ccccc2)cs1 | 75.6% (inactive)
O=C(c1ccc(OCCN2CCCCC2)cc1)c1c(-c2ccc(O)cc2)sc2cc(O)ccc12 | 76.2% (inactive)
Cn1cnc([N+](=O)[O-])c1S(=O)(=O)Oc1ccccc1 | 68.4% (inactive)
CCN(CC)c1ccc(/C=C2/NC(=O)NC2=O)cc1 | 20.2% (inactive)
O=C(O)c1cc2cc(OCc3ccccc3)ccc2[nH]1 | 100% (inactive)
COc1ccc(C(=O)OC2C(OC3C(O)COC(O[C@H]4C[C@H]5[C@@H]6CC=C7C[C@@H](O)CC[C@]7(C)[C@H]6CC[C@]5(C)[C@H]4[C@H](C)C(=O)CCC(C)C)C3OC(C)=O)OCC(O)C2O)cc1 (stereo not given in full) | 1.33% (active)
CCN1C(=O)C(C)C=C(C)C=C1C (stereo not given) | 112% (inactive)
CCOC(=O)C1=C(C(=O)OCC)N(c2cc(OC)c(OC)c(OC)c2)C(N)=C(C#N)C1c1cc(=O)[nH]c2ccccc12 (stereo not given) | 100% (inactive)
Cc1c(C(=O)Nc2ccccc2F)sc2c(=O)[nH]cnc12 | 88.6% (inactive)
COc1cc(-c2nn(C(=O)NCCN3CCN(C)CC3)cc2-c2ccncc2)ccc1Cl | 76.9% (inactive)
COc1cc(C2CC(c3ccc(C)cc3)=NN2C=O)ccc1Oc1ccnc2cc(Cl)ccc12 (stereo not given) | 46.5% (inactive)
CC(SC(C)C(=O)N/N=C/c1cccc(Cl)c1)C(=O)N/N=C\c1cccc(Cl)c1 (stereo not given) | 2.39% (active)

From PubChem BioAssay (NCI)
